From PubChem BioAssay (EPA / NIEHS)
Results filed as inconclusive are left out. Active and inactive are the calls of the source. Rule for the calls: active = hit-call score of the fitted dose curve at least 0.9, where 1 is the maximum; inconclusive = response in the unintended direction; inactive = score below 0.9.

Read-out: sulfotransferase (SULT2A), SULT2A1 (gene 6822)
Experiment: CLD_SULT2A_24hr: CellzDirect (CLD) Gene Expression Assay for sulfotransferase (SULT2A) at 24 hours (AID 2283694);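 for AC50: potency for increased SULT2A1 mRNA level as induction over DMSO baseline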
Summary of the method: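 mRNA is measured by qNPA: probe hybridisation, S1 nuclease digestion, chemiluminescence, in lysates from human primary hepatocytes harvested 24 h after daily dosing. Vehicle was 0.2% DMSO. Phase-contrast microscopy flagged cytotoxicity (yes/no).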

Question: For `Nc1nc(N)nc(NC2CC2)n1`, which outcome is on record?
Answer: The outcome was “inactive”.

Question: Which outcome does the source give for `CCOP(=S)(OCC)OC(Cl)C(Cl)(Cl)Cl` (stereo not given) here?
Answer: Its outcome is “inactive”.

Question: With `CCOP(=S)(OCC)SCCSCC` as the compound, how does the outcome read?
Answer: Its outcome is “inactive”.

Question: Which AC50 does the source give for `CC[C@H](C)[C@H]1O[C@]2(C=C[C@@H]1C)C[C@@H]1C[C@@H](C/C=C(\C)[C@@H](O[C@H]3C[C@H](OC)[C@@H](O[C@H]4C[C@H](OC)[C@@H](NC)[C@H](C)O4)[C@H](C)O3)[C@@H](C)/C=C/C=C3\CO[C@@H]4[C@H](O)C(C)=C[C@@H](C(=O)O1)[C@]34O)O2` here?
Answer: The AC50 was 0.336 µM (active).

Question: With `Cc1nn(-c2cc(NS(C)(=O)=O)c(Cl)cc2Cl)c(=O)n1C(F)F` as the compound, how does the outcome read?
Answer: The outcome was “inactive”.

Question: For `C[Si](Cn1cncn1)(c1ccc(F)cc1)c1ccc(F)cc1`, which AC50 is on record?
Answer: The AC50 was 20 µM (active).

Question: `CCCSP(=O)(OCC)SCCC` was tested. Which outcome did it give?
Answer: Its outcome is “inactive”.

Question: `Cc1ccn2nc(S(=O)(=O)Nc3c(F)cccc3F)nc2n1` was tested. Which outcome did it give?
Answer: Its outcome is “inactive”.

Question: `CSc1nnc(C(C)(C)C)c(=O)n1N` was tested. Which outcome did it give?
Answer: Its outcome is “inactive”.

Question: `FC(F)C(F)(F)OCC(Cn1cncn1)c1ccc(Cl)cc1Cl` (stereo not given) was tested. Which outcome did it give?
Answer: Its outcome is “inactive”.

Question: How did the outcome turn out when `COc1ccc(C(=CC(=O)N2CCOCC2)c2ccc(Cl)cc2)cc1OC` was run?
Answer: Its outcome is “inactive”.

Question: How did the outcome turn out when `CCOP(=O)(SC(C)CC)N1CCSC1=O` (stereo not given) was run?
Answer: Its outcome is “inactive”.

Question: For `CON=C(C(=O)OC)c1ccccc1CON=C(C)c1cccc(C(F)(F)F)c1`, which outcome is on record?
Answer: Its outcome is “inactive”.

Question: With `N#CSCSC#N` as the compound, how does the outcome read?
Answer: The outcome was “inactive”.

Question: How did the outcome turn out when `CSC1=N[C@@](C)(c2ccccc2)C(=O)N1Nc1ccccc1` was run?
Answer: The outcome was “inactive”.

Question: With `CCOP(=S)(Oc1cnc(C(C)(C)C)nc1)OC(C)C` (stereo not given) as the compound, how does the outcome read?
Answer: Its outcome is “inactive”.

Question: `CCOP(=O)(OCC)Oc1cc(C)nc(C(C)C)n1` was tested. Which outcome did it give?
Answer: The outcome was “inactive”.

Question: `CC(=NC#N)N(C)Cc1ccc(Cl)nc1` was tested. Which outcome did it give?
Answer: The outcome was “inactive”.

Question: How did the outcome turn out when `CCCCSP(=O)(SCCCC)SCCCC` was run?
Answer: Its outcome is “inactive”.

Question: For `COc1cc(OC)nc(Sc2cccc(Cl)c2C(=O)O)n1`, which outcome is on record?
Answer: Its outcome is “inactive”.

Question: How did the outcome turn out when `C#CC(C)(C)NC(=O)c1cc(Cl)cc(Cl)c1` was run?
Answer: Its outcome is “inactive”.

Question: Which outcome does the source give for `Nc1c(Cl)cc([N+](=O)[O-])cc1Cl` here?
Answer: Its outcome is “inactive”.

Question: How did the outcome turn out when `CCc1cccc(CC)c1N(COC)C(=O)CCl` was run?
Answer: The outcome was “inactive”.

Question: Which outcome does the source give for `COc1cccc(C(=O)NN(C(=O)c2cc(C)cc(C)c2)C(C)(C)C)c1C` here?
Answer: The outcome was “inactive”.

Question: With `CC(C)=CC1C(C(=O)OCN2C(=O)C3=C(CCCC3)C2=O)C1(C)C` (stereo not given) as the compound, how does the outcome read?
Answer: The outcome was “inactive”.

Question: Which outcome does the source give for `C#CCC1=C(C)C(OC(=O)C2C(C=C(C)C)C2(C)C)CC1=O` (stereo not given) here?
Answer: The outcome was “inactive”.

Question: Which outcome does the source give for `CC(COc1ccc(Oc2ccccc2)cc1)Oc1ccccn1` (stereo not given) here?
Answer: The outcome was “inactive”.

Read-out: ABC Transporter (ABCB1), ABCB1 (gene 5243)
Experiment: CLD_ABCB1_48hr: CellzDirect (CLD) Gene Expression Assay for ABC Transporter (ABCB1) at 48 hours (AID 2283695);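 for AC50: potency for induction meaning increase of mRNA over DMSO vehicle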
Summary of the method: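 ABCB1 mRNA was measured by quantitative nuclease protection assay (chemiluminescence) 48 h after dosing. Human hepatocyte cultures from two separate donors received fresh dosing solutions daily for two days, with 0.2% DMSO as vehicle. Positive-direction fit against DMSO.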

Question: How did the outcome turn out when `Nc1nc(N)nc(NC2CC2)n1` was run?
Answer: The outcome was “inactive”.

Question: With `CCOP(=S)(OCC)OC(Cl)C(Cl)(Cl)Cl` (stereo not given) as the compound, how does the outcome read?
Answer: Its outcome is “inactive”.

Question: For `CCOP(=S)(OCC)SCCSCC`, which outcome is on record?
Answer: The outcome was “inactive”.

Question: Which outcome does the source give for `CC[C@H](C)[C@H]1O[C@]2(C=C[C@@H]1C)C[C@@H]1C[C@@H](C/C=C(\C)[C@@H](O[C@H]3C[C@H](OC)[C@@H](O[C@H]4C[C@H](OC)[C@@H](NC)[C@H](C)O4)[C@H](C)O3)[C@@H](C)/C=C/C=C3\CO[C@@H]4[C@H](O)C(C)=C[C@@H](C(=O)O1)[C@]34O)O2` here?
Answer: The outcome was “inactive”.

Question: `Cc1nn(-c2cc(NS(C)(=O)=O)c(Cl)cc2Cl)c(=O)n1C(F)F` was tested. Which outcome did it give?
Answer: Its outcome is “inactive”.

Question: With `CCCOCC(=Nc1ccc(Cl)cc1C(F)(F)F)n1ccnc1` as the compound, how does the outcome read?
Answer: Its outcome is “inactive”.

Question: For `C[Si](Cn1cncn1)(c1ccc(F)cc1)c1ccc(F)cc1`, which AC50 is on record?
Answer: The AC50 was 4.36 µM (active).

Question: With `S=C1NCCN1` as the compound, how does the outcome read?
Answer: Its outcome is “inactive”.

Question: How did the outcome turn out when `FC(F)C(F)(F)OCC(Cn1cncn1)c1ccc(Cl)cc1Cl` (stereo not given) was run?
Answer: Its outcome is “inactive”.

Question: Which AC50 does the source give for `COc1ccc(C(=CC(=O)N2CCOCC2)c2ccc(Cl)cc2)cc1OC` here?
Answer: The AC50 was 31 µM (active).

Question: With `CON=C(C(=O)OC)c1ccccc1CON=C(C)c1cccc(C(F)(F)F)c1` as the compound, how does the outcome read?
Answer: The outcome was “inactive”.

Question: Which outcome does the source give for `N#CSCSC#N` here?
Answer: The outcome was “inactive”.

Question: Which outcome does the source give for `CSC1=N[C@@](C)(c2ccccc2)C(=O)N1Nc1ccccc1` here?
Answer: The outcome was “inactive”.

Question: For `CCOP(=S)(Oc1cnc(C(C)(C)C)nc1)OC(C)C` (stereo not given), which AC50 is on record?
Answer: Its AC50 is 4.38 µM (active).

Question: `CC(=NC#N)N(C)Cc1ccc(Cl)nc1` was tested. Which outcome did it give?
Answer: Its outcome is “inactive”.

Question: How did the outcome turn out when `CCCCSP(=O)(SCCCC)SCCCC` was run?
Answer: The outcome was “inactive”.

Question: Which outcome does the source give for `CNC(=O)ON=C(C)SC` here?
Answer: The outcome was “inactive”.

Question: With `COc1cc(OC)nc(Sc2cccc(Cl)c2C(=O)O)n1` as the compound, how does the outcome read?
Answer: The outcome was “inactive”.

Question: How did the outcome turn out when `CC(C)N(C(=O)SCC(Cl)=C(Cl)Cl)C(C)C` was run?
Answer: Its outcome is “inactive”.

Question: `C#CC(C)(C)NC(=O)c1cc(Cl)cc(Cl)c1` was tested. Which outcome did it give?
Answer: Its outcome is “inactive”.

Question: Which outcome does the source give for `Nc1c(Cl)cc([N+](=O)[O-])cc1Cl` here?
Answer: Its outcome is “inactive”.

Question: For `CN(C)NC(=O)CCC(=O)O`, which outcome is on record?
Answer: The outcome was “inactive”.

Question: Which outcome does the source give for `CCc1cccc(CC)c1N(COC)C(=O)CCl` here?
Answer: Its outcome is “inactive”.

Question: How did the outcome turn out when `COc1cccc(C(=O)NN(C(=O)c2cc(C)cc(C)c2)C(C)(C)C)c1C` was run?
Answer: The outcome was “inactive”.

Question: How did the outcome turn out when `CN(C)C(=O)Nc1cccc(C(F)(F)F)c1` was run?
Answer: The outcome was “inactive”.

Question: `C#CCC1=C(C)C(OC(=O)C2C(C=C(C)C)C2(C)C)CC1=O` (stereo not given) was tested. Which outcome did it give?
Answer: The outcome was “inactive”.

Question: Which outcome does the source give for `CC(COc1ccc(Oc2ccccc2)cc1)Oc1ccccn1` (stereo not given) here?
Answer: Its outcome is “inactive”.

Read-out: glucuronosyltransferase (UGT1A1), UGT1A1 (gene 54658)
Experiment: CLD_UGT1A1_24hr: CellzDirect (CLD) Gene Expression Assay for glucuronosyltransferase (UGT1A1) at 24 hours (AID 2283696)
Summary of the method: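 UGT1A1 transcript induction was measured by quantitative nuclease protection assay (chemiluminescence) in human hepatocyte cultures 24 h after daily fresh dosing, with 0.2% DMSO as vehicle and baseline.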

Question: For `Cc1nn(-c2cc(NS(C)(=O)=O)c(Cl)cc2Cl)c(=O)n1C(F)F`, which outcome is on record?
Answer: Its outcome is “inactive”.

Question: For `FC(F)C(F)(F)OCC(Cn1cncn1)c1ccc(Cl)cc1Cl` (stereo not given), which outcome is on record?
Answer: Its outcome is “inactive”.

Question: Which outcome does the source give for `CCOP(=O)(SC(C)CC)N1CCSC1=O` (stereo not given) here?
Answer: The outcome was “inactive”.

Question: With `CC(=NC#N)N(C)Cc1ccc(Cl)nc1` as the compound, how does the outcome read?
Answer: Its outcome is “inactive”.

Question: Which AC50 does the source give for `CCCCSP(=O)(SCCCC)SCCCC` here?
Answer: Its AC50 is 1.9 µM (active).

Question: With `CNC(=O)ON=C(C)SC` as the compound, how does the outcome read?
Answer: The outcome was “inactive”.

Question: Which outcome does the source give for `COc1cc(OC)nc(Sc2cccc(Cl)c2C(=O)O)n1` here?
Answer: Its outcome is “inactive”.

Question: For `Nc1c(Cl)cc([N+](=O)[O-])cc1Cl`, which outcome is on record?
Answer: Its outcome is “inactive”.

Question: For `CN(C)NC(=O)CCC(=O)O`, which outcome is on record?
Answer: Its outcome is “inactive”.

Question: For `CCCSP(=O)(OCC)Oc1ccc(Br)cc1Cl` (stereo not given), which AC50 is on record?
Answer: Its AC50 is 20 µM (active).

Question: For `CN(C)C(=O)Nc1cccc(C(F)(F)F)c1`, which outcome is on record?
Answer: Its outcome is “inactive”.
